Screening results: PubChem BioAssay, University of Kansas High Throughput Screening Laboratory
An excerpt weighted towards active compounds, which were near 3.6% of everything screened.
Pf apPOL block – Pf-apPOL DNA polymerase inhibition | 210,000 compounds, 0.25% hits | Recombinant Pf-apPOL, molecular beacon fluorescence, 1.5 h | inhibition, % at 10 µM
mHTT-CaM PPI inh – inhibitors of human mutant huntingtin-calmodulin interaction; 190,000 compounds, 3.6% hits; P42858; AlphaScreen His-mHTT/GST-CaM binding, luminescence; inhibition, % at 15 µM; AID 1671202;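 also: 0% = both proteins with DMSO and 100% = one protein alone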
Active calls of the source: *; . = not tested or not shown; + = active, no number. Rule as the data show it: active = inhibition above about 50%; inactive = the rest.

SMILES	Pf apPOL block	mHTT-CaM PPI inh
C1CCN(c2nc(N3CCOCC3)nc(N3CCOCC3)n2)CC1	-3	-8
CN(C)c1ncccc1NS(=O)(=O)c1ccc(F)cc1	-4	-4
N#CC1=C(N)C(C#N)(C#N)C(c2cccc(F)c2)C2CCCC=C12 (configuration not stated)	-3	23
Cc1cc([N+](=O)[O-])cc(/C=C2\C(=O)NN(c3ccc(Br)cc3)C2=O)c1O	0	12
O=C(NCCN1CCN(c2ccccc2F)CC1)C1(n2cccc2)CCCCC1	-9	24
O=C(CN(c1cccc(C(F)(F)F)c1)S(=O)(=O)c1ccccc1)Nc1ccc(Cl)cc1	0	88*
COc1ccccc1CNC(=O)c1sc2nc(C)nc(N3CCC(C)CC3)c2c1C	5	4
Nc1c(C(=O)Nc2ccc(Oc3ccccc3)cc2)nnn1Cc1ccccc1	-4	11
CCOc1ccc(C(Nc2ccccn2)c2ccc3ccc(C)nc3c2O)cc1OC (configuration not stated)	1	49
COc1ccc(C2(CC#N)CCOC(C)(C)C2)cc1 (configuration not stated)	9	-12
Cc1noc(C)c1S(=O)(=O)Nc1csc(C(F)(F)F)c1-c1ccccc1	0	.
O=C1C2=C(Nc3ccccc3SC2c2ccccc2[N+](=O)[O-])c2ccccc21 (configuration not stated)	3	53*
O=C1N=C(N2CCCCC2)S/C1=C/C1=Cc2ccccc2OC1	-7	66*
CC(C)Oc1ccc(C(=O)Nc2ccc(N3CCN(C(=O)c4ccccc4)CC3)cc2)cc1	-13	1
CCn1c(C(=O)NCc2ccccc2F)cc2sc(C)cc21	-4	30
Cc1ccccc1C1CCCN1C(=O)Cc1ccc(F)cc1 (configuration not stated)	1	10
CCc1ccc2c(c1)C1(NN=C(c3ccccc3O)S1)C(=O)N2 (configuration not stated)	-2	100*
Cc1cc(OCC(=O)NC2CC(C)(C)NC(C)(C)C2)ccc1Cl	-2	20
N#C/C(=C\c1ccc(-c2ccccc2[N+](=O)[O-])o1)c1nn(CCO)c(N)c1C#N	-6	72*
OC(C#CC12CC3CC(CC(C3)C1)C2)c1cccnc1 (configuration not stated)	-1	43
Cc1c(C(=O)Nc2ccccn2)sc2nc(-c3ccccc3)cn12	-24	8
CC(=O)Oc1ccc2c(c1)Oc1cc(OC(C)=O)ccc1C21OC(=O)c2ccccc21	6	87*
CSc1ccccc1C(=O)N1CCC(n2cnc3cc(C(F)(F)F)ccc32)CC1	-15	82*
CCN(CCNC(=O)c1c[nH]n2c(=O)c(Cc3ccccc3F)c(C)nc12)c1ccccc1	-23	79*
Cc1ccc(-n2c(O)c(C=C3C=CC=N3)c(=O)[nH]c2=O)cc1	0	12
SMILES	Pf apPOL block	mHTT-CaM PPI inh
Cc1noc(C2CN(C(=O)c3cn(C)nn3)C2)n1	6	-10
COCCC1CCN(C(=O)Cc2ccsc2)CC1	0	-4
CC1(C)CC(=O)C2=C(C1)NC1=C(C(=O)c3ccccc31)C2c1cc([N+](=O)[O-])ccc1O (configuration not stated)	4	63*
CC(=O)N1CCc2[nH]c3ccc(C(=O)N4CCN(Cc5ccc(C)cc5)CC4)cc3c2C1	-3	78*
O=c1/c(=C/c2ccc(Br)cc2)sc2nnc(-c3ccccc3)n12	-7	-1
CN(CC(=O)N1CCCCCC1)S(=O)(=O)c1ccc2[nH]c3c(c2c1)CCCC3	-7	14
C=C(C)c1ccccc(=O)c1O	-5	.
O=C(O)CSc1nc2ccsc2c(=O)n1Cc1ccc(F)cc1	-7	-3
COc1ccc(C=Nc2cccc(N=Cc3ccc(OC)c(OC)c3)c2)cc1OC	-4	74*
COc1ccccc1-c1cc(-c2cc(Cl)ccc2O)n[nH]1	-5	30
Cc1n[nH]c(C)c1Sc1ccccc1N=Cc1cc(Br)ccc1O	-2	58*
COc1cc(/C=C2\C(=O)ON=C2C)cc(Cl)c1OCc1ccccc1F	-5	60*
CCc1ccc(C(C)NC(=O)c2ccccn2)cc1 (configuration not stated)	-11	-1
COc1cc(CN2CCN(Cc3ccc4c(c3)OCO4)CC2)cc(Br)c1O	-4	-37
O=C(Nc1ccccc1)c1cccc2c3c([nH]c12)CCCC3	-1	76*
Cc1ccc(NC(=O)c2cn(C)c(=O)c3ccccc23)c(Br)c1	-9	10
Cc1nnc(NC(=O)c2csc(-c3cnccn3)n2)s1	47	-12
CCOc1c(I)cc(/C=C(\C#N)c2nn(CCO)c(N)c2C#N)cc1OC	4	27
CC(C)c1ccc(N=Cc2c[nH]c3ccccc23)cc1	-1	2
O=C1c2ccccc2C(=O)N1CN1CCN(c2ccc(C(F)(F)F)cn2)CC1	-4	.
COc1ccc(CCNc2ccc(N3C(=O)C4CCC(C)CC4C3=O)cc2[N+](=O)[O-])cc1OC (configuration not stated)	-22	45
Cc1cc(C(=O)NCC(C)(O)c2cccs2)c(C)o1 (configuration not stated)	0	-12
COCCCNC(=O)N1CCC2(CC1)Nc1cc(F)ccc1-n1cccc12	6	62*
Cc1cccc(NCC(O)Cn2c(C)c(C)c3ccccc32)c1C (configuration not stated)	-6	93*
CCOc1ccc(NC(=O)C2CC(=O)N(CCc3c[nH]c4ccc(F)cc34)C2)cc1 (configuration not stated)	1	16
SMILES	Pf apPOL block	mHTT-CaM PPI inh
CC(C)Oc1ccc(C(O)=C2C(=O)C(=O)N(c3nccs3)C2c2ccc([N+](=O)[O-])cc2)cc1 (configuration not stated)	-2	47
CCN(CC)CCC(c1cc(OC)c(OC)c(OC)c1)c1c(OC)cc(OC)c2c(C)cc(=O)oc12 (configuration not stated)	-13	16
Cc1cccc(NC(=O)NCc2ccc3c(c2)cc(C)n3C)c1	-30	50*
Cc1ccc2n1CCN(C(=O)Nc1ccccc1C(F)(F)F)C2C(C)C (configuration not stated)	-1	-1
Cc1ccc(C(=O)Nc2ccc(N3CCOCC3)cc2)cc1C	3	11
CCN(C)C(=O)C1CN(C(=O)c2ccccc2F)CC1c1ccccc1 (configuration not stated)	-1	11
CS(=O)(=O)c1ccc(Nc2nc(C(=O)NCCC3=CCCCC3)cs2)cc1	-6	4
CC(C)c1ccc(NC(=O)C2CCN(S(=O)(=O)c3ccc(F)cc3)CC2)cc1	-6	-16
CCCc1[nH]nc(-c2ccccc2)c1NC(=O)C1CC1	-6	13
O=C(CC1CCN(C(=O)c2ccccc2Cl)CC1)NCCc1c[nH]c2ccccc12	-5	71*
Cc1cc(Br)c2c3c(c(N)c(=O)[nH]c13)-c1ccccc1C2=O	-2	29
Cc1cccc(NC(=O)Cn2cnc3c(c2=O)CCCC3)c1	-1	-6
CC(C)C(=O)N1N=C(c2ccc(NS(=O)(=O)c3ccccc3)cc2)CC1c1ccco1 (configuration not stated)	-5	-7
